Assay outcomes deposited in PubChem by several laboratories.
hcDAF12 agonist – activates DAF-12 receptor from parasite H. contortus; HEK293 hcDAF-12 lit1-tk-luc reporter, luminescence; 0% DMSO, 100% Δ7-dafachronic acid; activation, % at 6.8 µM; 370,000 compounds, 1.4% hits;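 active = activation above the mean of all tested compounds plus 3 SD, cut at about 5.5% in these data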
APP 5'UTR act – activates APP 5'UTR luciferase reporter; SH-SY5Y APP 5'UTR luciferase reporter, luminescence; zero percent = DMSO vehicle wells; activation, % at 2 µM; 190,000 compounds, 1% hits;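 active = activation above a set limit, based on mean plus 3 SD of controls, cut at about 140% in these data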
NF-kB neuron act – raises NF-kB expression in human neuronal cells; fold change at 12.5 µM; NF-kB reporter expression; stronger effect = higher value; 190,000 compounds, 1.6% hits; in the data active = fold change above about 3.3
ssDAF12 agonist – activates DAF-12 receptor from parasite S. stercoralis; HEK293 ssDAF-12/GRIP1 lit1-tk-luc reporter, luminescence; % of 3 µM dafachronic acid response; activation, % at 6.8 µM; 370,000 compounds, 1% hits; AID 652126;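 active = activation above the mean over all tested compounds plus 3 SD, cut at about 0.9% in these data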
hgDAF-12 ag – agonists of H. glycines DAF-12 nuclear receptor. HEK293 GAL4-hgDAF12 UAS-luciferase reporter, agonist luminescence; normalized to butyrate control. activation, % at 6.8 µM. 370,000 compounds, 1.8% hits;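 active = activation above a cutoff set at the mean of all screened compounds plus 3 SD, cut at about 10% in these data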
Each line names hits and unclear results; the compound was inactive in the other large screens. Rows were chosen to be rich in hits. Some 3.4% of all compounds tested hit in one or more screens of this group.

Cc1ccc(NC(=O)CSc2nc(C)cc(=O)[nH]2)c(C)c1	none (no result: APP 5'UTR act, NF-kB neuron act)
S=c1[nH]nc(-c2cc(-c3ccccc3)n[nH]2)n1N=Cc1cccc(OCc2ccccc2)c1	none (no result: APP 5'UTR act, NF-kB neuron act)
Cc1ccc(C(=O)/C=C/Nc2cccc([N+](=O)[O-])c2)o1	hcDAF12 agonist 5.8, NF-kB neuron act 5.5, hgDAF-12 ag 11
COC(=O)[C@]12C[C@H](CC(=O)N3CCSCC3)C(=O)N(CCc3ccc(OC)c(OC)c3)C1=C[C@H](C(C)(C)C)O[C@@H]2C	none (no result: APP 5'UTR act, NF-kB neuron act)
COc1ccc(C)cc1Nc1nc(-c2c[nH]c3ccccc23)cs1	hcDAF12 agonist 5.8
Nc1nccnc1C(=O)N/N=C/c1ccco1	none (no result: APP 5'UTR act, NF-kB neuron act)
COc1ccccc1C=Cc1ccnc2ccccc12	none (no result: APP 5'UTR act, NF-kB neuron act)
Cc1ccc2c(c1)N(CCCC(=O)NCc1ccc(F)cc1)C(=O)CO2	none (no result: APP 5'UTR act, NF-kB neuron act)
O=[N+]([O-])c1ccc(-c2ccc(/C=N/O)o2)cc1	none (no result: APP 5'UTR act, NF-kB neuron act)
CC(C)C(=O)NC(=S)Nc1sc2c(c1C(N)=O)CCCC2	hgDAF-12 ag 11
O=C(NNC(=O)c1csc(-c2cccnc2)n1)c1ccccc1	none (no result: APP 5'UTR act, NF-kB neuron act)
Nc1c(C(=O)NCc2ccco2)nnn1CC(=O)Nc1ccc2c(c1)OCO2	NF-kB neuron act 4
O=C(CCc1ccccc1)N[C@H]1[C@H](OCc2ccccc2)CCC[C@@]12C(=O)N(Cc1ccccc1)c1ccc(-c3cnccn3)cc12	none (no result: APP 5'UTR act, NF-kB neuron act)
CN1OC[C@@H]2CN[C@H](c3ccc(-c4ccc(C#N)cc4)cc3)C[C@@H]21	hgDAF-12 ag 12.2 (no result: APP 5'UTR act, NF-kB neuron act)
O=C(O)CCNC(=O)OCC1c2ccccc2-c2ccccc21	none (no result: APP 5'UTR act, NF-kB neuron act)
O=c1[nH]c(-c2ccccc2)cnc1-c1ccccc1	hgDAF-12 ag 11 (no result: APP 5'UTR act, NF-kB neuron act)
O=C(NCCc1ccccc1)c1cnc2ccccc2n1	hgDAF-12 ag 13 (no result: APP 5'UTR act, NF-kB neuron act)
Cc1nn(-c2ccccc2)c(C)c1/C=N\NC(=O)CSc1nc2ccccc2n1Cc1ccc(Cl)cc1	none (no result: APP 5'UTR act, NF-kB neuron act)
O=C(N1CCOCC1)N1CC[C@H]2[C@H](CCCN2Cc2cc(F)cc(F)c2)C1	none (no result: APP 5'UTR act, NF-kB neuron act)
COc1ccc(-c2c(C#Cc3ccc(N(C)C)cc3)c3ccccc3n2C)cc1	hcDAF12 agonist 5.8 (no result: APP 5'UTR act, NF-kB neuron act)
Cc1ccccc1C(=O)N(C)[C@H]1C[C@H]2c3[nH]c4c(-c5ccccc5)cccc4c3CCN2C[C@H]1[C@H](C)O	none (no result: APP 5'UTR act, NF-kB neuron act)
Cc1ccccc1-c1nnc(-c2ccc(Cl)cc2)o1	NF-kB neuron act 4.1
CCCCCOc1ccc(OC(=O)c2ccncc2)cc1	NF-kB neuron act 3.8
COc1ccccc1C(=O)Cc1ccccc1	none (no result: APP 5'UTR act, NF-kB neuron act)
Cn1c2ccccc2c2nnc(SCCN3CCOCC3)nc21	hcDAF12 agonist 6.3 (no result: APP 5'UTR act, NF-kB neuron act)
COC(=O)CSc1nc2ccccn2c(=O)c1C=O	hcDAF12 agonist 6.3, ssDAF12 agonist 1.5
COc1ccc2c(c1)CC/C(=C\c1ccc(OC)c(Cn3cccn3)c1)C2=O	none
Cc1ccc(OCC(=O)N/N=C/c2c[nH]c3ccccc23)c([N+](=O)[O-])c1	hcDAF12 agonist 6.2
O=C(Nc1nc(-c2ccc3c(c2)OCCO3)cs1)C1CCCC1	APP 5'UTR act 173, NF-kB neuron act 6.6
COC(=O)c1cccc(NC(=O)c2cc3ccccc3o2)c1	hgDAF-12 ag 12 (no result: APP 5'UTR act, NF-kB neuron act)
Cc1ccc(/C(N)=N/OC(=O)c2ccc3c(c2)OCO3)cc1	APP 5'UTR act 142, NF-kB neuron act 5
CCOC(=O)[C@]12CCCCC/C=C\1N(CCc1ccc(Cl)cc1)C(=O)[C@H]2CC(=O)NCc1ccccc1	none (no result: APP 5'UTR act, NF-kB neuron act)
CC(C)(N[C@@H](Cc1c[nH]c2ccccc12)C(=O)NCC(c1ccccc1)c1ccccc1)C(=O)NC1CCCCC1	none (no result: APP 5'UTR act, NF-kB neuron act)
COC(=O)c1ccc(Cn2nnc3c(=O)[nH]c(C4CCCN(S(=O)(=O)c5ccc(C)cc5)C4)nc32)cc1 (stereo not drawn)	hcDAF12 agonist 5.6 (no result: APP 5'UTR act, NF-kB neuron act)
COc1ccc(Cn2ccc3ccc(-c4ccc5ccn(C(=O)c6ccc(C)cc6)c5c4)cc32)cc1	none (no result: APP 5'UTR act, NF-kB neuron act)
COc1ccc(CN2C/C(=C/c3ccccc3)N3C(=O)C[C@@H](c4ccc5ccccc5c4)N=C23)c(OC)c1	none (no result: APP 5'UTR act, NF-kB neuron act)
COc1ccccc1-c1cc(C(=O)N2CCCC2)no1	hcDAF12 agonist 6.5 (no result: APP 5'UTR act, NF-kB neuron act)
COc1ccc2sc3ccccc3c(=O)c2c1	none
Cc1cc(NC(=O)COC(=O)C2COc3ccccc3O2)no1 (stereo not drawn)	none
c1ccc2[nH]c(SCC3CCCCO3)nc2c1 (stereo not drawn)	APP 5'UTR act 152, NF-kB neuron act 3.7, hgDAF-12 ag 11
O=C(O)C1C2C=CC(C2)C1C(=O)N1CCc2ccccc21 (stereo not drawn)	hcDAF12 agonist 5.6
COc1ccc(C(=O)NCCn2ccc3ccccc32)cc1	NF-kB neuron act 4
C/C(=N\OC(=O)NC(C)C)c1sc(-c2ccc(Cl)cc2)nc1C	NF-kB neuron act 5.8
O=C(CC(Nc1ccccc1)C(=O)O)c1ccccc1 (stereo not drawn)	NF-kB neuron act 3.33 (no result: APP 5'UTR act)
CC(C)(C)n1ncc2c(=O)n(CC(=O)NCc3ccccc3Cl)cnc21	hcDAF12 agonist 6.1, APP 5'UTR act 193
O=C(O)c1ccccc1C(=O)c1ccc(N2CCOCC2)c([N+](=O)[O-])c1	ssDAF12 agonist 1.1
O=[N+]([O-])c1ccc2[nH]nc(-c3ccccc3)c2c1	none
O=P(c1ccccc1)(c1ccccc1)C(O)c1ccccn1 (stereo not drawn)	ssDAF12 agonist 1.2 (no result: APP 5'UTR act, NF-kB neuron act)
CCn1c(SCC(=O)c2c[nH]c3ccccc23)nc2cc(S(=O)(=O)N3CCOCC3)ccc21	hcDAF12 agonist 5.6
N#Cc1ccc(/C=C2\CC3(OC(=O)C4CCCC4)CCCN2C3)cc1 (stereo not drawn)	none (no result: APP 5'UTR act, NF-kB neuron act)
COc1cc([C@@H]2c3cc4c(cc3[C@H](O)[C@H]3COC(=O)[C@H]23)OCO4)cc(OC)c1OC	NF-kB neuron act 3.9
Cc1ccc(-c2nc3ccc(Cl)cn3c2Cc2ccsc2)cc1	hgDAF-12 ag 13 (no result: APP 5'UTR act, NF-kB neuron act)
CCCN1CC(=O)N2[C@H](C[C@@]3(n4ccc5ccccc54)c4ccccc4N(S(=O)(=O)c4ccccc4)[C@@H]23)C1=O	none (no result: APP 5'UTR act, NF-kB neuron act)
COc1ccc(/C=C/c2ccc3cccc(O)c3n2)cc1Br	none (no result: APP 5'UTR act, NF-kB neuron act)
O=C(COc1ccccc1)Nc1cccc(-c2ccc(N3CCOCC3)nn2)c1	hgDAF-12 ag 13 (no result: APP 5'UTR act, NF-kB neuron act)
COc1ccc(-c2cc3ncnc(Cl)c3s2)cc1	hgDAF-12 ag 11 (no result: APP 5'UTR act, NF-kB neuron act)
COc1ccc(C2CC(=O)c3ccccc3O2)cc1 (stereo not drawn)	NF-kB neuron act 3.8
O=[N+]([O-])c1nn(-c2ccc3c(c2)OCCO3)n(O)c1=NCc1ccc(F)cc1Cl	APP 5'UTR act 165.4
CC[C@@]1(C(=O)OC)N[C@H](CN(C)C(=O)Nc2ccc(C(F)(F)F)cc2)[C@@H]2C(=O)N(Cc3ccccc3)C(=O)[C@@H]21	ssDAF12 agonist 2.5 (no result: APP 5'UTR act, NF-kB neuron act)
CCc1cc(C(=O)Nc2ccccc2)cs1	NF-kB neuron act 3.7
CCN(CC)C(=S)SCC(=O)c1ccc(F)cc1	ssDAF12 agonist 1.1
Cc1onc(-c2ccccc2Cl)c1C(=O)NCC1CCCO1 (stereo not drawn)	none
Cc1cccc(-n2c(-c3ccoc3C)n[nH]c2=S)c1	none
Cc1ccc(S(=O)(=O)Nc2c(C)nc3nc(C)[nH]n3c2=O)cc1	none (no result: APP 5'UTR act, NF-kB neuron act)
CCn1c2ccccc2c2nnc(SCCN3CCOCC3)nc21	none (no result: APP 5'UTR act, NF-kB neuron act)
